Measurements published in PubChem BioAssay.
Active and inactive are the calls of the source.

Key:
[1] = optical density shifts of acrAB sulA E. coli – strain DRC41, OD650, 48 h, E. coli filamentation inducer project, primary screen (AID 1152); conditions: higher = more signal, called active from +8 up or from −8 down;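 note: E. coli MC1000 strain DRC41 lacking acrAB efflux pump and sulA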
[2] = probe aLefty1 binding on compound microarray – biochemical, small-molecule microarray, 635/667 nm fluorescence, primary screen (AID 1153); conditions: higher = more signal;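 note: score merges spot fluorescence with signal-to-noise ratio from the scanned slide images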
[3] = plasmodial surface anion channel blockers, osmotic lysis – cell-based, P. falciparum Indochina, OD700, 1 h, primary screen (AID 1154); conditions: P. falciparum Indochina infected RBC osmotic lysis, higher = more signal, called active from +8 up or from −8 down
[4] = plasmodial surface anion channel blockers, osmotic lysis – cell-based, P. falciparum Indochina, OD700, 2 h, primary screen (AID 1155);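 note: lysis reports solute entry through the parasite surface anion channel PSAC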; conditions: P. falciparum Indochina infected erythrocytes, higher = more signal, called active from +8 up or from −8 down
[5] = changes in parasitized red cell lysis, either direction – P. falciparum Indochina, OD700, 3 h, PSAC antagonist project, primary screen (AID 1156); conditions: P. falciparum-infected erythrocytes, osmotic lysis, higher = more signal, called active from +8 up or from −8 down
[6] = plasmodial surface anion channel blockers, osmotic lysis – cell-based, P. falciparum Indochina, OD700, 18 h, primary screen (AID 1157); conditions: P. falciparum Indochina infected erythrocytes, osmotic lysis OD700, 18 h; higher = more signal, called active from +8 up or from −8 down
[7] = S6 kinase pathway phospho-S6 level changes – cell-based, A549, cytoblot, luminescence, serum-stimulated, primary screen (AID 1158); conditions: 5 h, higher = more signal;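 note: serum-stimulated A549 lung adenocarcinoma cells; signal is phosphorylated S6 detected by cytoblot immunostaining with HRP secondary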
[8] = molecular target: NADPH oxidase 2 (Homo sapiens) (UniProt P04839); assay: compounds shifting NOX2 Amplex Red fluorescence – cell-based, HEK293-NOX2, PMA-stimulated, NOX inhibitor project, primary screen (AID 1159); conditions: 45 min, higher = more signal, called active from +8 up or from −8 down; note: test concentration not given here
NADPH oxidase 2 (Homo sapiens), sequence (P04839 whole entry, looked up): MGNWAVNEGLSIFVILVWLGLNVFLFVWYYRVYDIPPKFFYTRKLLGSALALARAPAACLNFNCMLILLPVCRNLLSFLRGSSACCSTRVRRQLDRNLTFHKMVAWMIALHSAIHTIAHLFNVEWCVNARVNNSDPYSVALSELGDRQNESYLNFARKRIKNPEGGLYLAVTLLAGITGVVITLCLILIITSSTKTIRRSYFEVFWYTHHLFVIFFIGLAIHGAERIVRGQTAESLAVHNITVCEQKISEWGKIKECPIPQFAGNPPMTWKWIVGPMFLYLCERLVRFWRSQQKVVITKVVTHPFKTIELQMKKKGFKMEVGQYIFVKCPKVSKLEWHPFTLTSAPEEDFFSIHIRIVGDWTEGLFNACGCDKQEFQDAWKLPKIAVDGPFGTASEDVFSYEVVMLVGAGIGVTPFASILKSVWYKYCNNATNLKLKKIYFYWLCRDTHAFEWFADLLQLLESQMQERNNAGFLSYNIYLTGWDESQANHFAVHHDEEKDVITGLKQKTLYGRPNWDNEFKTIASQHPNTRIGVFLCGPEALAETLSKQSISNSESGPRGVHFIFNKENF

[9] = molecular target: NADPH oxidase 4 (Homo sapiens) (UniProt Q9NPH5); assay: compounds shifting NOX4 Amplex Red fluorescence – cell-based, HEK293-NOX4, tetracycline-induced, NOX inhibitor project, primary screen (AID 1160); conditions: HEK293-NOX4, Amplex Red H2O2 fluorescence, 45 min; higher = more signal, called active from +8 up or from −8 down
NADPH oxidase 4 (Homo sapiens), sequence (Q9NPH5 whole entry, looked up): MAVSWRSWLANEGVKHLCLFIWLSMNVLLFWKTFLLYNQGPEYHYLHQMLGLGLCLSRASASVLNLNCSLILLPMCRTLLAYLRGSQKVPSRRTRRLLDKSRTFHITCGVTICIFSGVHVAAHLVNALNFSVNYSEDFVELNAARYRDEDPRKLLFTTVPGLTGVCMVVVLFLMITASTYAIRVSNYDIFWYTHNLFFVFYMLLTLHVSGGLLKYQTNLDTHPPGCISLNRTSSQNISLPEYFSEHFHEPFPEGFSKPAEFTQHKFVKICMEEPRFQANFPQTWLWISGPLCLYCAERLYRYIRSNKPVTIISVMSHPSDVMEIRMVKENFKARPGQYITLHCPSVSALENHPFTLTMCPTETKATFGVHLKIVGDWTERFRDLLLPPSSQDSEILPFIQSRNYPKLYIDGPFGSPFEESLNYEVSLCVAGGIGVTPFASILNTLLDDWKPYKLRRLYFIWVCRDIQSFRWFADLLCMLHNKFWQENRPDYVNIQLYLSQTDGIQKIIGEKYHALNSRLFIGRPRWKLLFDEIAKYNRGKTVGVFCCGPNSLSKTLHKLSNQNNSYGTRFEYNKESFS

[10] = molecular target: NADPH oxidase 5 (Homo sapiens) (UniProt Q96PH1); assay: compounds shifting NOX5 Amplex Red fluorescence – cell-based, HEK293-NOX5, NOX inhibitor project, primary screen (AID 1161); conditions: HEK293-NOX5, ionomycin, 45 min, higher = more signal
NADPH oxidase 5 (Homo sapiens), sequence (Q96PH1 whole entry, looked up): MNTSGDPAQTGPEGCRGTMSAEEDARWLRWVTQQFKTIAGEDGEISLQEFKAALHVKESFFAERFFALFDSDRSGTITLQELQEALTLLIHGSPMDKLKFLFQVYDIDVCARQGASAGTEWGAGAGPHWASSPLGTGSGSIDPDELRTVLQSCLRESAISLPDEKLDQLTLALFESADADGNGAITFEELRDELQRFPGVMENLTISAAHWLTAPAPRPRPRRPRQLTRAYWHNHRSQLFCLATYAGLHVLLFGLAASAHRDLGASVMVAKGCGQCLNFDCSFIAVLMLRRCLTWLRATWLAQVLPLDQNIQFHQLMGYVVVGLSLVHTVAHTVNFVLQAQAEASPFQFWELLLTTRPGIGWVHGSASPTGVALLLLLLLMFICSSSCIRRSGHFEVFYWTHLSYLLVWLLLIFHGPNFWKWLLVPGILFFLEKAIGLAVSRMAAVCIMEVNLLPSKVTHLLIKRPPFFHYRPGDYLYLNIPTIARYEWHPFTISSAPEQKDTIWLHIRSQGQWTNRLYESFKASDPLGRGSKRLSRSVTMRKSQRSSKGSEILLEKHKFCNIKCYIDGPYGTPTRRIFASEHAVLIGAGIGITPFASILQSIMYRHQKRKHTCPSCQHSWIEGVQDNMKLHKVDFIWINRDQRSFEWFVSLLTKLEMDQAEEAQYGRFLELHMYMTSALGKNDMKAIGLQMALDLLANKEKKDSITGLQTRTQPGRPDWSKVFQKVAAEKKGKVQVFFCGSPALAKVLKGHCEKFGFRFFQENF

[11] = compound effects on lung adenocarcinoma cell viability – A549, calcein-AM fluorescence, 48 h, basal, profiling panel (AID 1162); conditions: higher = more signal; note: test concentration not given here
[12] = compound effects on differentiated 3T3-L1 adipocyte viability – cell-based, 3T3-L1 adipocytes, calcein-AM fluorescence, 48 h, basal, profiling panel (AID 1163); conditions: 3T3-L1 adipocytes viability, higher = more signal; note: test concentration not given here
[13] = compound effects on hepatocellular carcinoma cell viability – HepG2, calcein-AM fluorescence, 48 h, basal, profiling panel (AID 1164); conditions: higher = more signal; note: test concentration not given here
[14] = compound effects on multiple myeloma cell viability – MM1S, calcein-AM fluorescence, 48 h, basal, profiling panel (AID 1165); conditions: higher = more signal; note: test concentration not given here
[15] = calcein-AM signal in unstimulated myeloma cells – cell-based, calcein-AM fluorescence, 48 h, PK04 Diversity Set, profiling panel (AID 1166); conditions: RPMI8226 myeloma viability, higher = more signal;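 note: cells grown under basal conditions without added stimulus; test concentration not given here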
[16] = JC-1 mitochondrial signal, unstimulated HepG2 cells – cell-based, JC-1 fluorescence, 24 h, 100 nL compound, profiling panel (AID 1167); conditions: HepG2 mitochondrial potential, higher = more signal; note: test concentration not given here
[17] = JC-1 mitochondrial signal, unstimulated adipocytes – cell-based, JC-1 fluorescence, 3T3-L1 adipocytes, 24 h, 100 nL compound, profiling panel (AID 1168); conditions: JC-1 mitochondrial fluorescence, higher = more signal, called active from +8 up or from −8 down; note: test concentration not given here
[18] = JC-1 mitochondrial signal, unstimulated myeloma cells – cell-based, JC-1 fluorescence, RPMI8226, 24 h, 100 nL compound, profiling panel (AID 1169); conditions: JC-1 mitochondrial potential fluorescence, higher = more signal; note: test concentration not given here
[19] = JC-1 mitochondrial signal, unstimulated MM1S myeloma – cell-based, JC-1 fluorescence, 24 h, 100 nL compound, profiling panel (AID 1170); conditions: MM1S mitochondrial potential, higher = more signal; note: test concentration not given here
[20] = resazurin metabolic signal in A549 cells – cell-based, resazurin fluorescence, 24 h, PK04 Diversity Set, profiling panel (AID 1171); conditions: A549 viability, higher = more signal, called active from +8 up or from −8 down; note: test concentration not given here

SMILES	z-score [1]	composite z-score [2]	z-score [3]	z-score [4]	z-score [5]	z-score [6]	z-score [7]	z-score [8]	z-score [9]	z-score [10]	z-score [11]	z-score [12]	z-score [13]	z-score [14]	z-score [15]	z-score [16]	z-score [17]	z-score [18]	z-score [19]	z-score [20]
CCCC[C@@H](O)C1=C(C)C[C@H]2C(=O)N(Cc3ccccc3)C(=O)[C@H]2[C@H]1CO	0.969 (inactive)	0.0736	2.44 (inactive)	-0.252 (inactive)	-0.347 (inactive)	0.206 (inactive)	0.431	-0.789 (inactive)	0.358 (inactive)	-0.0632	0.35	0.356	-0.0592	-0.0699	1.09	0.579	0.164 (inactive)	-0.0812	-0.785	0.453 (inactive)
CC(C)C[C@@H]1NC(=O)[C@H]2C[C@@H](C(=O)O)[C@@H](c3ccc(O)cc3)N2C1=O	0.498 (inactive)	0.0455	5.88 (inactive)	1.66 (inactive)	-1.66 (inactive)	0.448 (inactive)	-0.239	-1.72 (inactive)	-2.25 (inactive)	-0.356	0.48	0.0559	0.111	-2.7	0.25	1.27	-0.0304 (inactive)	0.433	-0.0341	-0.0496 (inactive)
CCOC(=O)[C@H](Cc1ccccc1)NC(=O)CCC1CC(OC(=O)NCc2ccc3c(c2)OCO3)CC2(CCCC(COC(=O)NCc3ccccc3)O2)O1 (stereo not given in full)	0.0722 (inactive)	-0.101	0.0765 (inactive)	0.979 (inactive)	-1.37 (inactive)	0.565 (inactive)	-0.0074	-0.988 (inactive)	0.852 (inactive)	0.562	-0.195	-0.64	0.607	0.84	0.709	2.27	0.392 (inactive)	0.0886	-0.997	0.98 (inactive)
CC(C)(C)OC(=O)CC[C@]1(C(=O)NCc2ccccc2)N=C(c2ccc(OCCCO)cc2)O[C@H]1c1ccccc1	0.185 (inactive)	1.18	14.6 (active)	1.79 (inactive)	1.14 (inactive)	0.887 (inactive)	-0.009	-2.22 (inactive)	-0.583 (inactive)	-1.81	-1.02	0.587	-0.329	-1.99	-1.14	0.956	-1.1 (inactive)	-0.762	-0.531	0.198 (inactive)
COc1ccc(COC(=O)NN=C2C[C@@H](O)[C@@H](O)[C@@H]3[C@@H]4C(=O)N(c5ccc(F)cc5F)C(=O)[C@@H]4CC[C@@H]23)cc1	0.0009 (inactive)	0.235	5.54 (inactive)	0.54 (inactive)	1.15 (inactive)	0.302 (inactive)	0.281	1.5 (inactive)	-1.98 (inactive)	-1.12	-0.102	0.257	-0.987	-0.738	-0.952	0.556	0.301 (inactive)	-0.195	0.627	0.909 (inactive)
CCOC(=O)C[C@H]1[C@H](OC(=O)c2ccc(C(=O)c3ccccc3)cc2)[C@@H](NC(=O)c2ccc(-c3ccccc3)cc2)c2cc(OCCCO)ccc2N1C(=O)c1ccc2ccccc2n1	2.25 (inactive)	-0.118	5.21 (inactive)	0.485 (inactive)	0.464 (inactive)	0.407 (inactive)	0.756	-1.46 (inactive)	0.424 (inactive)	0.216	1.03	1.44	1.35	0.598	1.08	1.92	1.98 (inactive)	0.611	-1.18	0.336 (inactive)
CCCNC(=O)OC[C@H]1O[C@H](CCON=C2[C@H]3CCn4c(=O)n(-c5ccccc5)c(=O)n4[C@H]3[C@H](O)[C@@H]3O[C@H]23)C=C[C@@H]1Oc1ccc(OC)cc1	0.653 (inactive)	0.198	1.69 (inactive)	-0.0218 (inactive)	0.378 (inactive)	0.268 (inactive)	-0.254	-1.58 (inactive)	-0.373 (inactive)	-0.987	-0.343	-0.414	-0.555	-1.83	-1.44	-0.25	-0.567 (inactive)	-0.7	-0.75	-1.2 (inactive)
COC(=O)CC=C[C@H](C)[C@H](CO)NS(=O)(=O)c1ccc(C)cc1	-1.48 (inactive)	-0.221	0.251 (inactive)	-0.085 (inactive)	-0.206 (inactive)	-0.119 (inactive)	-0.497	1.48 (inactive)	0.227 (inactive)	-0.484	-0.595	0.41	-0.392	0.165	0.364	-0.976	-0.0535 (inactive)	-0.49	0.604	-0.711 (inactive)
COc1ccc(O[C@H]2C=C[C@@H](c3ccccc3)O[C@@H]2COC(=O)CCC(C)=NOCC[C@@H]2C=C[C@H](OC(C)=O)[C@@H](COC(C)=O)O2)cc1	-0.445 (inactive)	-0.0176	8.07 (active)	1.2 (inactive)	1 (inactive)	0.588 (inactive)	-0.268	-1.64 (inactive)	-0.327 (inactive)	-2.19	-0.284	-0.699	-0.1	-0.919	-0.112	-0.359	0.0763 (inactive)	-0.55	-0.522	0.369 (inactive)
O=C1[C@H]2[C@H]3[C@H](O)[C@H](O)CC(=NO[C@@H]4O[C@H](CO)[C@@H](O)[C@H](O)[C@H]4O)[C@@H]3CC[C@H]2C(=O)N1Cc1ccc2c(c1)OCO2	-0.161 (inactive)	-0.0016	5.54 (inactive)	0.373 (inactive)	1.3 (inactive)	0.404 (inactive)	0.117	-0.486 (inactive)	0.295 (inactive)	-0.163	-0.575	1.13	-0.874	-0.778	-1.06	0.221	-1.34 (inactive)	-0.981	0.386	0.159 (inactive)
COc1ccccc1CN1C(=O)c2ccccc2[C@@]2(Cc3ccccc3N(C(C)C)C2=O)[C@@H]1c1ccc(CO)cc1	1.74 (inactive)	0.0371	0.0937 (inactive)	-0.756 (inactive)	-0.964 (inactive)	-0.876 (inactive)	1.79	-0.437 (inactive)	0.215 (inactive)	1.04	0.212	0.423	1.29	-0.19	0.931	0.881	0.576 (inactive)	0.563	0.374	-1.64 (inactive)
COC(=O)[C@H](C)NC(=O)CCC1CC(OC(=O)NCc2ccc3c(c2)OCO3)CC2(CCCC(COC(=O)NCCOc3ccccc3)O2)O1 (stereo not given in full)	-0.638 (inactive)	-0.414	-1.1 (inactive)	-0.123 (inactive)	-0.409 (inactive)	-0.323 (inactive)	1.48	-0.245 (inactive)	0.758 (inactive)	0.214	1.99	0.714	0.748	0.0937	0.487	0.916	1.67 (inactive)	-0.647	-1.09	0.294 (inactive)
CO[C@H]1COC(=O)CC=C[C@H](C)[C@@H](NS(=O)(=O)c2ccc(C)cc2)COC(=O)CC=C[C@@H]1C	-1.05 (inactive)	-0.194	0.0723 (inactive)	-1.13 (inactive)	0.157 (inactive)	-0.592 (inactive)	5.19	0.0288 (inactive)	0.256 (inactive)	0.622	0.368	0.902	0.605	-0.204	0.15	-0.0318	-1.58 (inactive)	0.0791	-1.17	-0.0226 (inactive)
O=C1C[C@@H](O)[C@@H](O)[C@@H]2[C@@H]3C(=O)N(c4cccc(Oc5ccccc5)c4)C(=O)[C@@H]3CC[C@@H]12	-0.268 (inactive)	-0.0652	0.956 (inactive)	-0.329 (inactive)	0.406 (inactive)	0.0818 (inactive)	-0.363	-0.837 (inactive)	-0.154 (inactive)	0.558	0.494	-0.202	-0.323	0.309	-0.0677	-0.0107	0.615 (inactive)	0.54	0.531	-0.187 (inactive)
O=C1[C@H]2[C@H]3[C@H](O)[C@H](O)CC(=NOC[C@@H](O)COCc4ccco4)[C@H]3CC[C@H]2C(=O)N1c1cccc(Oc2ccccc2)c1	0.66 (inactive)	-0.353	3.18 (inactive)	1.15 (inactive)	1.28 (inactive)	0.795 (inactive)	0.404	-2.98 (inactive)	1.31 (inactive)	-0.185	1.26	0.01	-0.463	0.511	0.977	0.526	0.994 (inactive)	0.682	-1.2	0.26 (inactive)
CN(C)CCCNC(=O)[C@@H]1c2ccccc2C(=O)N(Cc2cc(F)cc(C(F)(F)F)c2)[C@H]1c1ccc(CO)cc1	-0.72 (inactive)	-0.0818	1.88 (inactive)	0.382 (inactive)	2.38 (inactive)	0.745 (inactive)	0.269	0.547 (inactive)	-0.0177 (inactive)	-2.19	-0.276	0.239	-0.318	0.137	0.606	1.3	-0.557 (inactive)	0.735	-0.195	0.0923 (inactive)
C#C[C@@H]1Oc2ccccc2S(=O)(=O)N2CCC[C@H]12	-1.16 (inactive)	0.149	0.217 (inactive)	0.676 (inactive)	-0.0722 (inactive)	0.107 (inactive)	-0.222	0.0921 (inactive)	-1.48 (inactive)	-0.194	-0.244	-0.0897	-0.48	0.0671	-1.71	-0.998	0.121 (inactive)	0.51	0.193	-0.884 (inactive)
COC(=O)CC=C[C@H](C)[C@@H](OCc1ccccc1Br)C(C)C	0.358 (inactive)	-0.149	0.644 (inactive)	0.673 (inactive)	1.01 (inactive)	0.589 (inactive)	0.104	1.04 (inactive)	0.478 (inactive)	0.457	0.921	0.0901	1.34	0.426	0.736	0.744	0.319 (inactive)	0.00667	-0.822	-0.307 (inactive)
